Inconclusive results are not listed. A number with no mark means an inactive call. Calls follow the shape of the full dose curve.
Biological target: Beta-2 adrenergic receptor (Homo sapiens) (UniProt P07550)
Assay: Adrenergic beta2 receptor (ADRB2) small molecule antagonists, cell-based qHTS assay (AID 1963592); also: nearly all actives have a fitted effect of over 50% in size
Conditions: CHO-ADRB2 cells, isoproterenol-stimulated cAMP HTRF ratio, 0.5 h; series mostly up to 92.4 µM; activity change, negative = inhibition: at the top concentration
Excerpt: U.S. Tox21 Program National Center for Advancing Translational Sciences [NCATS] Division of Preclinical Innovation [DPI] U.S. Environmental Protection Agency [EPA] National Institutes of Environmental Health Sciences [NIEHS] National Toxicology Program [NTP] U.S. Food and Drug Administration [FDA] Tox21 Assay Overview: Beta adrenergic receptors (Beta-ARs) belong to the G-protein coupled receptor (GPCR) superfamily, includes three subtypes - beta1, beta2, and beta3. Beta1-AR is the predominant receptor subtype expressed in the heart, and beta2-AR is expressed in the kidney, lung, blood vessel and in the heart, and beta3 is found in the adipocytes. Beta1 and 2 ARs couple to Gs protein and elevate cyclic adenosine mono phosphate (cAMP), which activates protein kinase A and leads to the downstream signaling responsible for the physiological actions. Beta-AR agonists or antagonists are the most prescribed therapeutic agents for heart failure and asthma, and these were one of the first target receptors for the rational drug design. Tox21 10K compound library was screened using the cAMP-Gs dynamic assay (Cisbio Bioassays, Shelton, CT) to identify agonists/antagonists of the Gs-coupled human adrenergic, beta2 receptor (ADRB2) in the CHO-ADRB2 cell line (Codex BioSolutions, Inc. Gaithersburg, MD), which stably over-expresses ADRB2. The principle of cAMP-Gs dynamic assay is based on HTRF technology, which facilitates the fluorescence resonance energy transfer (FRET) between donor Europium cryptate and acceptor d2-labeled cAMP. The cAMP generated within cells competes with the red acceptor, d2-labled cAMP, for binding to the monoclonal anti-cAMP-cryptate (Europium donor). An increase in intracellular cAMP leads to the disruption of FRET signal, and the signal is inversely proportional to the cAMP concentration. Propranolol HCl (Sigma-Aldrich, St. Louis, MO) was used as a positive control in the screening.
Tox21 Assay Protocol Summary: CHO-ADRB2 cells were dispensed at 1,000/well in 4uL assay medium into white/solid 1536-well plates (Greiner Bio-One North America Inc., Monroe, NC) using a Multidrop Combi dispenser (ThermoFisher Scientific, Waltham, MA). The assay plates were incubated at 37C and 5% CO2 for an overnight (18-20hr). Then positive control and test compounds dissolved in DMSO were transferred to the assay plates at 23nL using a Pintool station (Wako, San Diego, CA). Following the compound and positive control transfer, 1uL agonist-stimulation mix containing 1nM Isoproterenol HCl, 100uM IBMX and 25uM Ro-20-1724 was added to each well of the assay plates using BioRAPTR Flying Reagent Dispenser (FRD, Beckman Coulter, Brea, CA). The assay plates were incubated at room temperature for 0.5hr. Then 2.5ul each d2-labled cAMP and anti-cAMP-cryptate solutions were added separately to each well of the assay plates using an FRD and the assay plates were incubated at room temperature for 1hr. The fluorescence signal was measured at two different wavelengths (665nm and 615nm) using an Envision plate reader (Perkin Elmer, Shelton, CT). Data were expressed as the ratio of 665 nm/615 nm.
% is scaled to controls: 0 for no effect and ±100 for the full control effect.

Sequence of Beta-2 adrenergic receptor (Homo sapiens) (P07550 whole entry, looked up): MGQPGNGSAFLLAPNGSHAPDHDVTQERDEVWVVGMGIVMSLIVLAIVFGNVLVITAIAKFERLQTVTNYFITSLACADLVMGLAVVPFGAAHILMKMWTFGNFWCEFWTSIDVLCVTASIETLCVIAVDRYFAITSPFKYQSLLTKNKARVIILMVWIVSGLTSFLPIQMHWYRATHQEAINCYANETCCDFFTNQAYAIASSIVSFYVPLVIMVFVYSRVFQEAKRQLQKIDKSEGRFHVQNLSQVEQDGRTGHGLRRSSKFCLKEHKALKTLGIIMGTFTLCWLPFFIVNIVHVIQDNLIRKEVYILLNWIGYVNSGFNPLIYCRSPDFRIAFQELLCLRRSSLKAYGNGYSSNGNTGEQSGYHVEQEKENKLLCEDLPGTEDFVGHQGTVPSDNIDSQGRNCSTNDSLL

Row | SMILES | activity change, negative = inhibition
1 | Nc1c2c(nc3c1CCC3)CCCC2 | -10.2% [at 42.5 µM]
2 | CCCCCc1ccco1 | 4.05% [at 42.5 µM]
3 | O=C(CCCCC(=O)Nc1c(I)cc(I)c(C(=O)O)c1I)Nc1c(I)cc(I)c(C(=O)O)c1I | -1.02% [at 42.5 µM]
4 | CCOC(=O)c1cccnc1 | -0.558% [at 42.5 µM]
5 | O=C(O)c1cccc(C(=O)O)n1 | 0.0194%
6 | N=C(N)c1ccc(OCCCOc2ccc(C(=N)N)cc2)cc1 | 0.671% [at 42.5 µM]
7 | O=C(O)CCC(=O)C(=O)O | -8.61%
8 | O=C(O)c1cccc(-c2noc(-c3ccccc3F)n2)c1 | 0.563% [at 42.5 µM]
9 | O=C(NCCO[N+](=O)[O-])c1cccnc1 | 6.83% [at 42.5 µM]
10 | O=S(=O)(c1ccccc1)c1ccc(Cl)cc1 | -13.8%
11 | O=C(CCCCCCCCc1cccnc1)N1CCC(C=C(c2ccccc2)c2ccccc2)CC1 | -21%
12 | Cc1ccccc1C#N | 0.11%
13 | CC(C)=CCC/C(C)=C/COC=O | -0.162%
14 | COc1c(Br)cc(Br)c(C)c1Br | -6.75%
15 | CCN(C(=O)c1cc(C)cc(OC[C@H](C)Nc2ccncc2)c1)C(C)C | 0.235% [at 42.5 µM]
16 | O=C(O)COCC(=O)O | -11.1%
17 | NC[C@H]1O[C@H](O[C@H]2[C@H](O[C@@H]3O[C@H](CO)[C@@H](O)[C@H]3O)C(O)[C@H](N)C[C@@H]2N)[C@H](N)[C@@H](O)[C@@H]1O (stereo not given in full) | 7.44% [at 8.39 µM]
18 | CC1=C(/C=C/C(C)=C/C=C/C(C)=C\C(=O)O)C(C)(C)CCC1 | -0.0528%
19 | CCO | 1.91%
20 | CCOC(=O)CC(=O)c1cc(F)c(Cl)nc1Cl | 0.693%

Row | SMILES | activity change, negative = inhibition
21 | C/C=C(\C)C(=O)OCCC(C)CCC=C(C)C (stereo not given) | 1.66%
22 | Oc1c(I)cc(I)c2cccnc12 | -5.58% [at 42.5 µM]
23 | COc1cc2c3cc1Oc1cc(ccc1O)C[C@@H]1c4c(cc(OC)c(O)c4Oc4ccc(cc4)C[C@@H]3N(C)CC2)CC[N+]1(C)C | 1.99% [at 42.5 µM]
24 | c1ccc(C[P+](c2ccccc2)(c2ccccc2)c2ccccc2)cc1 | -27.6%
25 | CC1=NC(C)OC1C (stereo not given) | 3.04%
26 | C=C(C)C(=O)OCC[N+](C)(C)C | -1.74%
27 | CC1(C)S[C@@H]2[C@H](NC(=O)C(c3ccccc3)S(=O)(=O)O)C(=O)N2[C@H]1C(=O)O (stereo not given in full) | -2% [at 42.5 µM]
28 | N#CC1(N)CCCCC1 | 11.4%
29 | CC(C)CCOC(=O)CC(C)C | 6.91%
30 | CCOC(=O)Cn1c(=O)sc2cccc(Cl)c21 | -0.154%
31 | C[C@@]12C(=O)OC(=O)[C@]1(C)C1CCC2O1 | 3.89% [at 42.5 µM]
32 | C1=CCC(c2ccccc2)CC1 (stereo not given) | 7.42%
33 | COc1ccc(/C(C)=C/C(=O)O)c(OC)c1 | -1.8% [at 42.5 µM]
34 | C=CS(=O)(=O)O | 3.07%
35 | CCOC(=O)C(=O)CCc1ccccc1 | 0.0422% [at 42.5 µM]
36 | O=C(O)c1cc(N=Nc2ccc([N+](=O)[O-])cc2)ccc1O | -10%
37 | C1=CCCC1 | 1.87%
38 | SCCCCCCCCS | -6.25%
39 | CCCCCOc1ccc(C2SC(=O)NC2=O)cc1OCC (stereo not given) | 4.53% [at 42.5 µM]
40 | CN[C@@H]1[C@H](O)[C@H](NC)[C@H]2O[C@@]3(O)C(=O)C[C@@H](C)O[C@H]3O[C@@H]2[C@H]1O | 6.41% [at 42.5 µM]

— PubChem BioAssay (Tox21)
